Measurements published in PubChem BioAssay (NCI).
Compounds without any hit were thinned out: in the full panel of roughly 79,000, 15% have a hit. Active and inactive are the calls of the source. No stated cut-off is given here; in the data, active means growth inhibition above about 70%; inactive means the rest.

Experiments:
[1] = NCI Yeast Anticancer Drug Screen. Data for the wt1 strain (AID 149);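 further: 0% = growth of vehicle-treated wt1 cultures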; conditions: S. cerevisiae wt1 strain (SPY 50644) growth inhibition, stronger effect = higher value
Outline: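 Using yeast strain wt1, compound-induced growth inhibition was determined against vehicle-treated cultures.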

[2] = NCI Yeast Anticancer Drug Screen. Data for the rad50EPP+ strain (AID 151);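 further: 0% = growth of vehicle-treated control cultures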; conditions: S. cerevisiae rad50 mutant strain, stronger effect = higher value
Outline: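 Growth inhibition read against vehicle controls in rad50EPP+ yeast, a strain altered in DNA damage repair, after compound exposure.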

[3] = NCI Yeast Anticancer Drug Screen. Data for the rad50 strain (AID 155);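 further: 0% = growth of vehicle-only cultures of the same strain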; conditions: S. cerevisiae rad50 strain growth inhibition, stronger effect = higher value
Outline: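 Relative growth inhibition (compound vs vehicle) was measured in yeast with a defined repair-gene alteration.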

[4] = NCI Yeast Anticancer Drug Screen. Data for the mec2-1 strain (AID 157); conditions: S. cerevisiae mec2-1 strain, stronger effect = higher value
Outline: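 Yeast mec2-1 mutant treated with compound. Readout: growth inhibition vs vehicle controls.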

[5] = NCI Yeast Anticancer Drug Screen. Data for the rad14 strain (AID 159);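 further: 0% = growth of vehicle-treated control cultures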; conditions: S. cerevisiae rad14 strain growth inhibition, stronger effect = higher value
Outline: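 Screen for anticancer potential: a yeast strain altered in DNA damage repair is grown with compound, and reduced growth is quantified against vehicle controls.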

[6] = NCI Yeast Anticancer Drug Screen. Data for the sgs1 mgt1 strain (AID 161);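 further: 0% = growth of cultures given vehicle only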; conditions: S. cerevisiae sgs1 mgt1 strain, stronger effect = higher value
Outline: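 Genetically altered yeast, compound exposure, growth inhibition relative to vehicle.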

[7] = NCI Yeast Anticancer Drug Screen. Data for the CLN2oe strain (AID 163);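 further: 0% = growth of vehicle-only control cultures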; conditions: S. cerevisiae CLN2oe strain, stronger effect = higher value
Outline: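 Read-out: yeast growth inhibition, expressed relative to vehicle-only controls. The strain bears an engineered cell-cycle alteration.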

[8] = NCI Yeast Anticancer Drug Screen. Data for the bub3 strain (AID 167); conditions: S. cerevisiae bub3 mutant strain, stronger effect = higher value
Outline: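 Screening used yeast with an engineered genetic alteration affecting cell cycle control. Compound-exposed cultures were compared with vehicle cultures, and reduced growth was taken as inhibition.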

[9] = NCI Yeast Anticancer Drug Screen. Data for the wt2 strain (AID 169);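 further: 0% = growth of vehicle-treated yeast cultures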; conditions: S. cerevisiae wt2 strain growth inhibition, stronger effect = higher value
Outline: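 Read-out: growth inhibition versus vehicle-treated control cultures after compound exposure of the yeast strain.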

[10] = NCI Yeast Anticancer Drug Screen. Data for the sgs1 strain (AID 173);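 further: 0% = growth of vehicle-only control cultures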; conditions: S. cerevisiae sgs1 mutant, stronger effect = higher value
Outline: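 Read-out: yeast growth inhibition relative to vehicle controls, following compound exposure of a strain with a defined DNA repair/cell cycle alteration.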

[11] = NCI Yeast Anticancer Drug Screen. Data for the mlh1 rad18 strain (AID 175); conditions: S. cerevisiae mlh1 rad18 strain growth inhibition, stronger effect = higher value
Outline: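 Yeast w/ defined DNA-repair lesions; compound exposure; growth vs vehicle controls → % inhibition.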

[12] = NCI Yeast Anticancer Drug Screen. Data for the rad18 strain (AID 177); conditions: S. cerevisiae rad18 mutant growth inhibition, stronger effect = higher value
Outline: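 Readout: growth inhibition vs vehicle controls. Cells: genetically altered yeast strain, DNA repair defect.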

[13] = NCI Yeast Anticancer Drug Screen. Data for the cln2 rad14 strain (AID 165);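 further: 0% = growth equal to vehicle treated cultures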; conditions: S. cerevisiae cln2 rad14 strain, stronger effect = higher value
Outline: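 cln2 rad14 yeast strain; compound exposure; growth inhibition read vs vehicle controls.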

[14] = at 5.0 µM (retest, dose inferred, filed as 0.5)
[15] = at 50.0 µM (retest, dose inferred, filed as 5.0)

Measured: growth inhibition

C/C(=N\NC(=S)NNC(=S)N(C)c1ccccc1)c1ccccn1
active: [1]; at 11.0 µM 97% | [1]; at 33.0 µM 98% | [1]; at 100.0 µM 86% | [2]; at 11.0 µM 92% | [2]; at 33.0 µM 98% | [2]; at 100.0 µM 81% | [3]; at 11.0 µM 97% | [3]; at 33.0 µM 97% | [3]; [15] 98% | [3]; at 50.0 µM 87% | [3]; at 100.0 µM 83% | [4]; at 11.0 µM 98% | [4]; at 33.0 µM 99% | [4]; [15] 99% | [4]; at 50.0 µM 90.5% | [4]; at 100.0 µM 82% | [5]; at 3.7 µM 71% | [5]; at 11.0 µM 97% | [5]; at 33.0 µM 98% | [5]; at 100.0 µM 79% | [6]; [15] 98% | [6]; at 50.0 µM 88.5% | [7]; at 11.0 µM 97% | [7]; at 33.0 µM 98% | [7]; at 100.0 µM 79% | [8]; [14] 82% | [8]; at 11.0 µM 97% | [8]; at 33.0 µM 97% | [8]; [15] 98% | [8]; at 50.0 µM 87.2% | [8]; at 100.0 µM 83% | [9]; at 11.0 µM 97% | [9]; at 33.0 µM 99% | [9]; at 100.0 µM 90% | [10]; at 11.0 µM 98% | [10]; at 33.0 µM 98% | [10]; at 100.0 µM 88% | [11]; [15] 99% | [11]; at 50.0 µM 84.5% | [12]; at 11.0 µM 98% | [12]; at 33.0 µM 98% | [12]; at 100.0 µM 83%
inactive: [1]; at 1.2 µM -4% | [1]; at 3.7 µM 46% | [2]; at 1.2 µM 11% | [2]; at 3.7 µM 5% | [3]; at 1.2 µM -9% | [3]; at 3.7 µM 37% | [3]; [14] -19% | [4]; at 1.2 µM 18% | [4]; at 3.7 µM 25% | [4]; [14] 10% | [5]; at 1.2 µM -6% | [6]; [14] 0% | [7]; at 1.2 µM 17% | [7]; at 3.7 µM 13% | [8]; at 1.2 µM -17% | [8]; at 3.7 µM 21% | [9]; at 1.2 µM 9% | [9]; at 3.7 µM 22% | [10]; at 1.2 µM 13% | [10]; at 3.7 µM 64% | [11]; [14] 27% | [12]; at 1.2 µM 16% | [12]; at 3.7 µM 31%

CCCCCCSc1nc(COC(=O)NC)c(COC(=O)NC)n1C
inactive: [1]; at 1.2 µM -1% | [1]; at 3.7 µM -2% | [1]; at 11.0 µM -2% | [1]; at 33.0 µM 6% | [2]; at 1.2 µM -3% | [2]; at 3.7 µM -6% | [2]; at 11.0 µM -6% | [2]; at 33.0 µM 5% | [3]; at 1.2 µM 0% | [3]; at 3.7 µM -48% | [3]; [14] 0% | [3]; at 11.0 µM 20% | [3]; at 33.0 µM 54% | [3]; at 50.0 µM 49.6% | [4]; at 1.2 µM -1% | [4]; at 3.7 µM 2% | [4]; [14] 0% | [4]; at 11.0 µM 0% | [4]; at 33.0 µM 9% | [4]; [15] 27% | [5]; at 1.2 µM -3% | [5]; at 3.7 µM -4% | [5]; at 11.0 µM -4% | [5]; at 33.0 µM 28% | [6]; [14] 0% | [6]; [15] 5% | [6]; at 50.0 µM 19.9% | [7]; at 1.2 µM -2% | [7]; at 3.7 µM -5% | [7]; at 11.0 µM -3% | [7]; at 33.0 µM 20% | [13]; [14] -2% | [13]; [15] 57% | [8]; at 1.2 µM -4% | [8]; at 3.7 µM 0% | [8]; [14] -2% | [8]; at 11.0 µM -4% | [8]; at 33.0 µM 16% | [8]; [15] 45% | [8]; at 50.0 µM 44.2% | [10]; at 1.2 µM -4% | [10]; at 3.7 µM -3% | [10]; at 11.0 µM -6% | [10]; at 33.0 µM 59% | [11]; [14] -2%
active: [1]; at 100.0 µM 98% | [2]; at 100.0 µM 87% | [3]; [15] 91% | [3]; at 100.0 µM 99% | [4]; at 50.0 µM 98.3% | [4]; at 100.0 µM 99% | [5]; at 100.0 µM 99% | [7]; at 100.0 µM 97% | [13]; at 50.0 µM 72.8% | [8]; at 100.0 µM 99% | [10]; at 100.0 µM 99% | [11]; [15] 74% | [11]; at 50.0 µM 98.3%
